FBW7 activator = FBW7 E3 ligase activators, primary screen, biochemical, AlphaScreen, human. AlphaScreen FBW7–phospho-cyclin E peptide binding, activator screen. normalized activity (activation), % at 26.1 µM. actives 0.13% (n = 650,000); in the data active means normalized activity above about 1.9%;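 further: purified mutant Fbw7 with reduced substrate affinity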
GPR151 ag = activators of human GPR151, primary screen, cell-based, PathHunter beta-arrestin, luminescence | G-protein coupled receptor 151 (Homo sapiens), Q8TDV0 | PathHunter beta-arrestin GPR151 cells | activation, % at 11.2 µM | actives 1% (n = 650,000) | AID 1508602, 2020; in the data active means activation above about 4.9%;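 further: 0% = median of compound wells and 100% = cells with positive control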
Target sequence (Q8TDV0 whole entry, looked up): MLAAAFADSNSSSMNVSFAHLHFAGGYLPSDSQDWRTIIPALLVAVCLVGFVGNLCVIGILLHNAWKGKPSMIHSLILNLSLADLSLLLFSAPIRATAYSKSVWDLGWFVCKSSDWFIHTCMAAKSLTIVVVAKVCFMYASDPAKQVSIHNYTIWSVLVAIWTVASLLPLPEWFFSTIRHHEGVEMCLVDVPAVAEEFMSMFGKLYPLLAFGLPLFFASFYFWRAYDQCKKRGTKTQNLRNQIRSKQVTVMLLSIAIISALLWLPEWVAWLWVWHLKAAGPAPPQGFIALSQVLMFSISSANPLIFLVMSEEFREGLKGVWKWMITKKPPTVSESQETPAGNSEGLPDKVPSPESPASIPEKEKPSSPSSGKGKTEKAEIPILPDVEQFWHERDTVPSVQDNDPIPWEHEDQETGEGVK
MITF primary = MITF inhibitors, primary screen, biochemical, AlphaScreen, human; actives 0.91% (n = 650,000); AlphaScreen MITF homodimerization, bead proximity signal; AID 1259374, 2018; inhibition, % at 2.6 µM; Microphthalmia-associated transcription factor (Homo sapiens), O75030; in the data active means inhibition above about 50%;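 further: 0% = vehicle wells with protein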
TEAD-YAP block = TEAD-YAP interaction inhibition, primary screen, TEAD-YAP interaction inhibitor project, luminescence, HEK-TIYL cells. TEAD-Gal4/YAP UAS-luciferase luminescence. inhibition, % at 9.12 µM. actives 1.4% (n = 640,000). AID 1259422, 2018; in the data active means inhibition above about 32%;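 further: 0% = median of test compound wells and 100% = reference inhibitor wells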
MITF inh conf = MITF inhibitors, retest of hits, confirmation, biochemical, AlphaScreen, triplicate. shares compounds with MITF primary. AlphaScreen MITF homodimerization, biotin/His-MITF beads. inhibition, % at 2.6 µM. actives 16% (n = 4,700). AID 1259372, 2018;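 active means inhibition above a cutoff derived from the DMSO control wells, cut at about 28% in these data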;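 further: 0% = MITF dimer wells with DMSO only; inhibitors lower the bead chemiluminescence by keeping MITF from dimerizing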
AlphaScreen DR = AlphaScreen optical interference compounds, dose response, counter-screen, biochemical, HTS; shares compounds with MITF primary; AlphaScreen optical interference counterscreen, cell-free; IC50, µM; actives 6% (n = 480); call rule not given here
AlphaScreen intf2 = AlphaScreen optical interference compounds, counter-screen for MITF inhibitor project, biochemical, triplicate; actives 7.6% (n = 4,700); shares compounds with MITF primary; AID 1259376, 2018; LysRS AlphaScreen counterscreen, signal interference; inhibition, % at 2.6 µM;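 active means inhibition above a cutoff derived from the DMSO control wells, cut at about 30% in these data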
* = called active by the depositor; / = no result shown. Rows were chosen to be rich in hits. Some 3.5% of all compounds tested hit in one or more screens of this group.

SMILES	FBW7 activator	GPR151 ag	MITF primary	TEAD-YAP block	MITF inh conf	AlphaScreen intf2	others
C=CCNC1CCN(c2ccc(NC(=O)c3ccc(OC)cc3)cc2)CC1	0	0	60*	-19	-1	-2
NC(=O)C1CCN(C(=O)c2cc(-c3ccco3)nc3ccccc23)CC1	-1	-2	97*	-1	75*	-11	AlphaScreen DR=>6.7
O=[N+]([O-])c1ccc(N2CCN(c3ccccc3)CC2)c2ncccc12	0	1	3	4	/	/
Cc1ccccc1CN1CCN(C(=O)CCC2CCCC2)CC1	0	0	53*	11	-8	-1
C=CCNC(=O)N1CCN(Cc2nc3ccccc3n2Cc2ccccc2)CC1	0	2	78*	-13	-4	14
COc1ccc(C)cc1NS(=O)(=O)c1ccc2c(c1)CCC(=O)N2	0	-1	73*	3	62*	-3	AlphaScreen DR=>6.5
COc1cc(C(=O)n2cnc3ccccc32)ccc1OCc1ccc(Cl)cc1	1	-4	11	14	/	/
O=C(O)/C=C/c1cccc(-c2cnn3c(NCCc4ccccn4)ccnc23)c1	0	0	53*	3	3	15
COc1ccccc1CN1CCN(Cc2ccc3ccccc3c2)CC1	0	0	78*	6	18	22
S=c1nc2ccccc2c2[nH]c3ccccc3n12	0	-1	56*	-8	-7	2
Cn1c(=O)n(Cc2cccc(F)c2)c(=O)c2c1ncn2Cc1ccccc1	0	0	8	-13	/	/
COc1cc(OC)c(CN2CCC(N3CCCCC3)CC2)cc1Br	0	0	12	1	/	/
COC(=O)c1ccc(N=C2S/C(=C\c3cc(C)n(-c4ccc(N(C)C)cc4)c3C)C(=O)N2C)cc1	0	-1	-8	5	/	/
COc1cc(CN2CCN(Cc3ccc(C(F)(F)F)cc3)CC2)cc(OC)c1OC	1	0	85*	19	4	17
Cc1cccc(NC(=O)c2ccc(N3C(=O)C4C5C=CC(C5)C4C3=O)cc2)c1 (stereo unspecified)	0	1	76*	-16	4	10
COc1ccc(OC)c(C2N(c3ccc(C)cc3)CCN2c2ccc(C)cc2)c1	0	-1	12	6	/	/
Cc1ccc(NC(=O)Cn2cnc3sc4c(c3c2=O)CCCC4)c(Br)c1	0	-1	8	0	/	/
CCOc1cc(/C=C2/C(=N)N3N=C(C)SC3=NC2=O)cc(Cl)c1OCCOc1cc(C)ccc1C	0	0	15	-6	/	/
O=C(c1cc(Cc2ccc(F)cc2)no1)N1CC2CCCC1C2 (stereo unspecified)	0	0	18	-29	/	/
Cc1ccccc1N1C(=O)N(c2cccc(Br)c2)C2CS(=O)(=O)CC21 (stereo unspecified)	0	-1	-1	4	/	/
CCOC(=O)/C=C1\NC(c2ccccc2)=C(c2ccccc2)C1=O	0	-1	56*	-7	8	17
CCOC(=O)c1cnc2cc(C(F)(F)F)ccc2c1Nc1cc([N+](=O)[O-])ccc1OC	0	-1	1	-6	/	/
Cc1ccc(OCCOCCN2CCN(C)CC2)cc1	0	0	60*	-3	8	9
C=CCn1c(SCC(=O)O)nc2sc(C)c(C)c2c1=O	0	-1	81*	0	4	23
COc1ccc(-n2nnnc2SCC(=O)Nc2ccc3c(c2)OCCO3)cc1OC	0	-1	-3	1	/	/
SMILES	FBW7 activator	GPR151 ag	MITF primary	TEAD-YAP block	MITF inh conf	AlphaScreen intf2	others
O=C(c1ccccc1)c1ccc2nc(Cl)[nH]c2c1	0	-1	-8	2	/	/
Cc1ccc(CN2CCCC(O)C2)c(C)c1 (stereo unspecified)	1	0	14	15	/	/
O=C(CCn1c(=O)[nH]c2ccccc2c1=O)NCc1ccc(Cl)cc1	0	0	-11	-2	/	/
O=C(O)c1cccc(-c2cnc(NCCCc3ccccc3)c3nccn23)c1	0	-1	-25	-3	/	/
Cc1cc(OCCOCCN2CCN(C)CC2)cc(C)c1Cl	0	-2	62*	3	14	15
CCC(=O)NNC(=O)CSc1nnc2c3c(C)c(C)sc3nc(C(C)C)n12	0	0	-1	9	/	/
O=C(CSc1cccc[n+]1[O-])N1CCC(Cc2ccccc2)CC1	0	1	-11	-1	/	/
CC(=O)Nc1ccc(NC(=O)c2csc(-c3ccc(C(=O)NC4CC4)cc3)n2)cc1	0	0	7	1	/	/
CCS(=O)(=O)N1CCN(Cc2cc(OC)c(OC)c(OC)c2)CC1	0	2	52*	4	7	14
CCN(CC)S(=O)(=O)c1cccc(S(=O)(=O)c2ccc(Cl)c(S(=O)(=O)N(CC)CC)c2)c1	0	0	-3	2	/	/
COC(=O)CN1C(=O)S/C(=C/c2ccc([N+](=O)[O-])o2)C1=O	0	0	62*	-11	47*	4	AlphaScreen DR=>6.5
CCCCc1c(C)c(C#N)c2nc3ccccc3n2c1N1CCC(C)CC1	0	0	53*	-4	13	-7
FC(F)(F)c1cccc(CNc2cc(-c3csc4ccccc34)ncn2)c1	0	3	62*	-3	-3	0
CC1(Cc2ccccc2)C(=O)Nc2ccc(-c3cccnc3)cc21 (stereo unspecified)	0	0	8	18	/	/
CCS(=O)(=O)N1CCc2ccc(NS(=O)(=O)Cc3ccccc3F)cc2C1	1	0	75*	17	-3	4
Cc1ccc(NC(=O)c2cccc(N3C(=O)c4ccc(Br)cc4C3=O)c2)cc1	0	0	-13	-10	/	/
O=C(CN1CCN(Cc2nc(-c3ccc(F)cc3)cs2)CC1)NCc1ccco1	0	1	70*	-12	18	4
COc1ccc(CN2CCN(C3CCC(C)CC3)CC2)cc1 (stereo unspecified)	0	-1	73*	1	-4	-8
CC1CCC(N2CCN(Cc3ccco3)CC2)CC1 (stereo unspecified)	0	0	71*	8	27*	12	AlphaScreen DR=>6.3
CCN1CCN(CCOc2ccc(F)cc2)CC1	0	3	81*	9	10	18
COc1ccc(CN2CCN(Cc3ccco3)CC2)cc1OCc1ccccc1	0	0	60*	1	8	8
COc1ccc(OC)c(CN2CCN(CCCc3ccccc3)CC2)c1	0	1	66*	0	0	-3
NC(=O)c1ccccc1NC(=O)COc1ccccc1[N+](=O)[O-]	0	1	-7	-45	/	/
CC(C)CC(=O)N1CCN(Cc2ccco2)CC1	1	-1	58*	-4	9	12
CC(=O)Nc1ccc(/C(C)=N/Nc2ccc(C#N)cc2[N+](=O)[O-])cc1	0	0	15	6	/	/
Nc1ncc(-c2ccccc2)nc1N1CCC(C(=O)O)CC1	0	0	-7	-22	/	/

Source: PubChem (The Scripps Research Institute Molecular Screening Center)
